Screening data from PubChem.
GRK2 aptamer HTS: inhibitors of human GRK2 displacing RNA aptamer. inhibition of aptamer binding, % at 10 µM. P25098. 0.59% of 330,000 active. AID 488847. bead flow cytometry, FAM-aptamer displacement from GRK2;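 active = inhibition of aptamer binding above 40%, roughly 3 SD of noise, on plates passing a quality check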;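 also: median bead fluorescence of bound FAM aptamer so fluorescent compounds give negative values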
Target sequence (P25098 whole entry, looked up): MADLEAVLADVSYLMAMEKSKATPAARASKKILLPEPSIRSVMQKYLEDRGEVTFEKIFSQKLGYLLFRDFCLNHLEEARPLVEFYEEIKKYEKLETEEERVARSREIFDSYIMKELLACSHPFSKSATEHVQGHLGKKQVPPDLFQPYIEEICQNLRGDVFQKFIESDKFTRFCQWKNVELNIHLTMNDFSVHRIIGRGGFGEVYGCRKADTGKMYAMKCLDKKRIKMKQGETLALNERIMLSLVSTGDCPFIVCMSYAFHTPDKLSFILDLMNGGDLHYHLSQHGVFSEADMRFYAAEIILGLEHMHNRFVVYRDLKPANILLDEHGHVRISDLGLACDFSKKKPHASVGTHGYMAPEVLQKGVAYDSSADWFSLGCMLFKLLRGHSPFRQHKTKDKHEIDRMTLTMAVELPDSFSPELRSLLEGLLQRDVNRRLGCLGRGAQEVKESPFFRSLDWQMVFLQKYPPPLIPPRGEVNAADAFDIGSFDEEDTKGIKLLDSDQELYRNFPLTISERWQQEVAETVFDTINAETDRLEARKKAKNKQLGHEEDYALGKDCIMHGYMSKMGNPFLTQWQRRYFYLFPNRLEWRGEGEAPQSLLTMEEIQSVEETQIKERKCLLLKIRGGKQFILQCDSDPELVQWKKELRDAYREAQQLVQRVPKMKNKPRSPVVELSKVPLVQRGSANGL
Efflux pump mplx: blocks antifungal efflux pumps in multiplex yeast assay; S. cerevisiae Candida pump triplex, Nile Red efflux; inhibition, % at 10 µM; 0.44% of 330,000 active;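 active = plate passing quality check with inhibition over a set limit, or well fluorescence over plate mean plus 4 SD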;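 also: Nile Red retained in pooled yeast measured as flow cytometry median fluorescence; 0% = buffer negative control and 100% = Enniatin B positive control; higher means more Nile Red kept so more efflux inhibition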
ALR inh: inhibitors of human sulfhydryl oxidase ALR. P55789. purified ALR, DTT oxidation, H2O2 HRP-luminol luminescence. inhibition, % (no concentration beside the values). 3.8% of 290,000 active. AID 485317;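 active = mean replicate inhibition above about 79%, with every replicate also reaching it, limit read from the data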
Rce1 inh: yeast Ras-converting enzyme inhibition. yeast membranes, quenched prenylated peptide cleavage fluorescence. AID 2563. 0.27% of 290,000 active. calls only. Q03530;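 active = fall in fluorescence gain of 50% or more versus controls, with final raw signal at or below 3038400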;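 also: plate controls were neutral control wells for no effect and wells lacking membranes for full effect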
HDAC3 inhib: inhibitors of human histone deacetylase 3; 0.15% of 320,000 active; recombinant HDAC3, fluorogenic peptide/trypsin coupled, fluorescence; O15379; inhibition, % at 8.3 µM; in the data active = inhibition above about 26%, passing the limit was not always enough
Rtt109 HAT inh: blocks Candida albicans Rtt109/Vps75 acetyltransferase activity | Q5AAJ8 | purified Rtt109/Vps75, ThioGlo CoA-SH fluorescence, 4 h | inhibition, % at 34.9 µM | 0.16% of 330,000 active | AID 540336;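 active = inhibition of at least 50% in every replicate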
* hit, by the source's call. Shown are actives, neighbours in structure and some others; about 4.5% of the full set was active somewhere.

`O=C(O)CSc1c(-c2cccs2)[nH]c2ccccc12` gave GRK2 aptamer HTS 3, Efflux pump mplx 0, ALR inh 99*, Rce1 inh inactive, HDAC3 inhib 3 and Rtt109 HAT inh -8.
For CCN(C(=O)COC(=O)/C=C/c1ccc(OC(F)F)c(OC)c1)C1CCS(=O)(=O)C1 (stereo not drawn) the results were GRK2 aptamer HTS 2, Efflux pump mplx 0, ALR inh 3, HDAC3 inhib -5 and Rtt109 HAT inh 4.
Screening Cc1cc(Sc2nc(N)ncc2[N+](=O)[O-])ncn1 returned GRK2 aptamer HTS 0, Efflux pump mplx 0, ALR inh 98*, HDAC3 inhib -11 and Rtt109 HAT inh -6.
`c1ccc2c(c1)N1CCN=C1N2CCN1CCCCC1` gave GRK2 aptamer HTS 0, Efflux pump mplx 0, ALR inh 19, Rce1 inh inactive, HDAC3 inhib -4 and Rtt109 HAT inh 3.
For Cc1ccc(C2=NCCn3c2c2ccc(C(F)(F)F)cc2[n+]3[O-])cc1 the results were GRK2 aptamer HTS 1, Efflux pump mplx 0, ALR inh -3, Rce1 inh inactive, HDAC3 inhib -5 and Rtt109 HAT inh 7.
For Cc1ccccc1N=C(NO)c1nonc1N the results were GRK2 aptamer HTS 0, Efflux pump mplx 0, ALR inh 9, Rce1 inh inactive, HDAC3 inhib -1 and Rtt109 HAT inh -7.
`CCn1c(CNc2nc3ccccc3n2C(C)C)nc2ccccc21` gave GRK2 aptamer HTS 2, Efflux pump mplx 0, ALR inh 98*, Rce1 inh inactive, HDAC3 inhib 3 and Rtt109 HAT inh -1.
`O=C(CCCCCNC(=O)N1CCn2c1nc1ccccc12)NCc1ccccc1Cl` gave GRK2 aptamer HTS 0, Efflux pump mplx 0, ALR inh -7, Rce1 inh inactive, HDAC3 inhib -1 and Rtt109 HAT inh -2.
`CCC(=O)Nc1ccc(OCC2CCCO2)cc1` (stereo not drawn) gave GRK2 aptamer HTS 0, Efflux pump mplx 0, ALR inh 6, Rce1 inh inactive, HDAC3 inhib 0 and Rtt109 HAT inh -9.
For Cc1ccccc1SC1CCN(Cc2nc(C3CC3)no2)CC1 the results were GRK2 aptamer HTS 0, Efflux pump mplx 0, ALR inh -22, Rce1 inh inactive, HDAC3 inhib -2 and Rtt109 HAT inh 3.
Screening CCOC(=O)N/N=C/c1ccc(OC)c(O)c1 returned GRK2 aptamer HTS 0, Efflux pump mplx 0, ALR inh 94*, Rce1 inh inactive, HDAC3 inhib -4 and Rtt109 HAT inh 4.
`Cc1ccc(C(c2c(O)nc3n(c2=O)CCS3)c2c(O)nc3n(c2=O)CCS3)cc1` gave GRK2 aptamer HTS 0, Efflux pump mplx 0, ALR inh 97*, Rce1 inh inactive and HDAC3 inhib 6.
Screening O=C(NCCc1ccccn1)c1c(-c2ccsc2)sc2ccccc12 returned GRK2 aptamer HTS 70*, Efflux pump mplx 0 and Rtt109 HAT inh 5.
Screening O=C1NCCCC2c3c(cc(Br)c(O)c3Br)OC12N1CCOCC1 (stereo not drawn) returned GRK2 aptamer HTS 0, Efflux pump mplx 0, ALR inh 94*, Rce1 inh inactive, HDAC3 inhib 7 and Rtt109 HAT inh 5.
`CCOC(=O)c1c(S(=O)(=O)Nc2ccc(F)cc2C)c(C)n(C)c1C` gave GRK2 aptamer HTS 15, Efflux pump mplx 0, ALR inh -2, Rce1 inh inactive, HDAC3 inhib -5 and Rtt109 HAT inh -5.
`COc1ccc(N2CCN(C(=O)C34CCC(C)(C(=O)C3)C4(C)C)CC2)cc1` (stereo not drawn) gave GRK2 aptamer HTS 3, Efflux pump mplx 0, ALR inh 44, Rce1 inh inactive, HDAC3 inhib -3 and Rtt109 HAT inh 13.
`O=C(Nc1ccc(F)cc1)OCCOc1ccc(Br)cc1` gave GRK2 aptamer HTS 16, Efflux pump mplx 0, ALR inh -22, Rce1 inh inactive, HDAC3 inhib -1 and Rtt109 HAT inh 3.
Cc1c(N=C/C=C/c2ccccc2)c(=O)n(-c2ccccc2)n1C was read as GRK2 aptamer HTS 2, Efflux pump mplx 0, ALR inh 63, Rce1 inh inactive, HDAC3 inhib -4 and Rtt109 HAT inh 8.
Screening S=C(NCCNC(=S)Nc1ccccc1)Nc1ccccc1 returned GRK2 aptamer HTS 1, Efflux pump mplx 0, ALR inh -12, Rce1 inh inactive, HDAC3 inhib 1 and Rtt109 HAT inh -8.
Screening O=C(NC1=NCCS1)c1sc2cc(F)ccc2c1Cl returned GRK2 aptamer HTS 0, Efflux pump mplx 0, ALR inh 99*, Rce1 inh inactive, HDAC3 inhib -1 and Rtt109 HAT inh -3.
Cc1cc(-c2csc3nc[nH]c(=S)c23)cc(C)c1C was read as GRK2 aptamer HTS 3, Efflux pump mplx 0, ALR inh 97*, Rce1 inh inactive, HDAC3 inhib -10 and Rtt109 HAT inh 3.
`O=S(=O)(/N=S1/CC=CCN1S(=O)(=O)c1ccccc1)c1ccccc1` (stereo not drawn) gave GRK2 aptamer HTS 2, Efflux pump mplx 0, ALR inh 99*, Rce1 inh inactive, HDAC3 inhib 12 and Rtt109 HAT inh inconclusive.
COc1ccccc1N/N=C/c1c(CO)cnc(C)c1O was read as GRK2 aptamer HTS 2, Efflux pump mplx 0, ALR inh 100*, Rce1 inh inactive, HDAC3 inhib 4 and Rtt109 HAT inh 4.
For C=CCn1c(NCc2cc(C)ccc2O)nc2ccccc21 the results were GRK2 aptamer HTS 0, Efflux pump mplx 0, ALR inh 98*, Rce1 inh inactive, HDAC3 inhib 4 and Rtt109 HAT inh 7.
`COc1ccc(S(=O)(=O)N2CCCCCC2)cc1NC(C)C(=O)Nc1ccc(NC(C)=O)cc1` (stereo not drawn) gave Rtt109 HAT inh -14.
For COc1ccc(-c2nc(CS(=O)(=O)CC(=O)NC3CCCCCC3)c(C)o2)cc1 the results were GRK2 aptamer HTS 7, Efflux pump mplx 0, ALR inh 99*, Rce1 inh inactive, HDAC3 inhib -1 and Rtt109 HAT inh -6.
Screening O=C(O)C1CCc2nc(NCc3ccccc3)nc(NCc3ccccc3)c2C1 (stereo not drawn) returned Rtt109 HAT inh 6.
For CC[n+]1c(C)sc2cc(C)ccc21 the results were GRK2 aptamer HTS 3, Efflux pump mplx 0, ALR inh 18, Rce1 inh inactive, HDAC3 inhib 4 and Rtt109 HAT inh 85*.
For COc1cccc(-c2csc(NNC(=O)c3cccs3)n2)c1 the results were GRK2 aptamer HTS 1, Efflux pump mplx 0, ALR inh 96*, Rce1 inh inactive, HDAC3 inhib 0 and Rtt109 HAT inh 5.
For CCN(CC)C(=O)CSc1nc(Cc2ccccc2)nc2ccccc12 the results were GRK2 aptamer HTS 2, Efflux pump mplx 0, ALR inh 6, Rce1 inh inactive, HDAC3 inhib -5 and Rtt109 HAT inh 8.
Screening Cc1oc(-c2ccccc2F)nc1CS(=O)(=O)CC(=O)NCCCN1CC(C)CC(C)C1 (stereo not drawn) returned GRK2 aptamer HTS 0, Efflux pump mplx 0, ALR inh -10, Rce1 inh inactive, HDAC3 inhib inconclusive and Rtt109 HAT inh 25.
